Inconclusive results are not listed. Active and inactive are the calls of the source. Calls follow the shape of the dose curve; as a rule, active = well fitted curve in the direction sought with a large enough effect; inconclusive = small, poorly fitted or top-dose-only effect, or another doubt; inactive = no such curve, though single readings can be large; an effect the other way counts as inactive or inconclusive.
Assays:
[1] = Quantitative High-Throughput drug screen in 47 multiple myeloma cell lines against the NCATS MIPE library collection: FR4_PLB cell viability assay (AID 1918924; also: nearly all actives have a fitted effect of over 35% in size; also: potency is read from the fitted curve at half-maximal effect)
Procedure, shortened: (§1)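 Inhibition of cell viability is measured here. Each line was plated at 500 cells per well, treated with MIPE 4.0 drugs, kept 48 hours at 37C, then assayed for ATP content by CellTiter-Glo luminescence.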

[2] = Quantitative High-Throughput drug screen in 47 multiple myeloma cell lines against the NCATS MIPE library collection: JIM1_ECACC cell viability assay (AID 1918964; also: potency is read from the fitted curve at half-maximal effect)
Procedure, shortened: (§2)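 Viability readout: CellTiter-Glo luminescence following 5 min room-temperature incubation with reagent. Prior exposure: 48 h, 37C, humidified 5% CO2, 500 cells per well.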

[3] = Quantitative High-Throughput drug screen in 47 multiple myeloma cell lines against the NCATS MIPE library collection: INA6_PLB cell viability assay (AID 1918965; also: nearly all actives have a fitted effect of over 55% in size; also: potency is read from the fitted curve at half-maximal effect)
Procedure, shortened: (§3)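 qHTS of the MIPE 4.0 collection: 500 myeloma cells/well, 48 h drug exposure at 37C in 5% CO2, then CellTiter-Glo for 5 min at room temperature before luminescence reading.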

[4] = Quantitative High-Throughput drug screen in 47 multiple myeloma cell lines against the NCATS MIPE library collection: KMS12BM_JCRB cell viability assay (AID 1918971); also: nearly all actives have a fitted effect of over 35% in size; also: potency is read from the fitted curve at half-maximal effect
Procedure, shortened: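 Approved and investigational drugs from MIPE 4.0 were added by pin tool to 500 cells per well. After 48 hours at 37C, ATP-based CellTiter-Glo luminescence indicated remaining viability.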

[5] = Quantitative High-Throughput drug screen in 47 multiple myeloma cell lines against the NCATS MIPE library collection: Delta47_JCRB cell viability assay (AID 1918925; also: nearly all actives have a fitted effect of over 45% in size; also: potency is read from the fitted curve at half-maximal effect)
Procedure, shortened: as §2

[6] = Quantitative High-Throughput drug screen in 47 multiple myeloma cell lines against the NCATS MIPE library collection: EJM_DSMZ cell viability assay (AID 1918926; also: nearly all actives have a fitted effect of over 30% in size; also: potency is read from the fitted curve at half-maximal effect)
Procedure, shortened: as §2

[7] = Quantitative High-Throughput drug screen in 47 multiple myeloma cell lines against the NCATS MIPE library collection: AMO1_DSMZ cell viability assay (AID 1918927; also: nearly all actives have a fitted effect of over 30% in size; also: potency is read from the fitted curve at half-maximal effect)
Procedure, shortened: as §2

[8] = Quantitative High-Throughput drug screen in 47 multiple myeloma cell lines against the NCATS MIPE library collection: ARD_JJKsccE7 cell viability assay (AID 1918929; also: potency is read from the fitted curve at half-maximal effect)
Procedure, shortened: as §2

[9] = Quantitative High-Throughput drug screen in 47 multiple myeloma cell lines against the NCATS MIPE library collection: KMM1_JCRB cell viability assay (AID 1918960); also: nearly all actives have a fitted effect of over 30% in size; also: potency is read from the fitted curve at half-maximal effect
Procedure, shortened: (§4)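 Myeloma cells at 500 per well in 1536-well format treated with MIPE 4.0 library by pin transfer for 48 h at 37C, 5% CO2. Viability from ATP luminescence (CellTiter-Glo), normalized to DMSO (100%) and media-only (0%) wells.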

[10] = Quantitative High-Throughput drug screen in 47 multiple myeloma cell lines against the NCATS MIPE library collection: KHM11_PLB cell viability assay (AID 1918962); also: nearly all actives have a fitted effect of over 35% in size; also: potency is read from the fitted curve at half-maximal effect
Procedure, shortened: as §1

[11] = Quantitative High-Throughput drug screen in 47 multiple myeloma cell lines against the NCATS MIPE library collection: JIM3_ECACC cell viability assay (AID 1918963; also: nearly all actives have a fitted effect of over 35% in size; also: potency is read from the fitted curve at half-maximal effect)
Procedure, shortened: as §1

[12] = Quantitative High-Throughput drug screen in 47 multiple myeloma cell lines against the NCATS MIPE library collection: Karpas25_ECACC cell viability assay (AID 1918968; also: nearly all actives have a fitted effect of over 35% in size; also: potency is read from the fitted curve at half-maximal effect)
Procedure, shortened: as §2

[13] = Quantitative High-Throughput drug screen in 47 multiple myeloma cell lines against the NCATS MIPE library collection: KMS12PE_JCRB cell viability assay (AID 1918972); also: nearly all actives have a fitted effect of over 30% in size; also: potency is read from the fitted curve at half-maximal effect
Procedure, shortened: as §3

[14] = Quantitative High-Throughput drug screen in 47 multiple myeloma cell lines against the NCATS MIPE library collection: KMS20_JCRB cell viability assay (AID 1918973); also: nearly all actives have a fitted effect of over 45% in size; also: potency is read from the fitted curve at half-maximal effect
Procedure, shortened: as §2

[15] = Quantitative High-Throughput drug screen in 47 multiple myeloma cell lines against the NCATS MIPE library collection: Karpas417_ECACC cell viability assay (AID 1918961); details: Karpas417 myeloma viability, CellTiter-Glo ATP luminescence, 48 h; viability (% of DMSO): at 45.8 µM (top of the series); also: potency is read from the fitted curve at half-maximal effect
Procedure, shortened: as §3

[16] = Quantitative High-Throughput drug screen in 47 multiple myeloma cell lines against the NCATS MIPE library collection: H1112_PLB cell viability assay (AID 1918967; also: nearly all actives have a fitted effect of over 30% in size)
Procedure, shortened: as §2

[17] = Quantitative High-Throughput drug screen in 47 multiple myeloma cell lines against the NCATS MIPE library collection: Karpas620_DSMZ cell viability assay (AID 1918959); also: nearly all actives have a fitted effect of over 30% in size; also: potency is read from the fitted curve at half-maximal effect
Procedure, shortened: as §1

[18] = Quantitative High-Throughput drug screen in 47 multiple myeloma cell lines against the NCATS MIPE library collection: KMS27_JCRB cell viability assay (AID 1918970); also: nearly all actives have a fitted effect of over 30% in size; also: potency is read from the fitted curve at half-maximal effect
Procedure, shortened: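 ATP-based viability (CellTiter-Glo luminescence) is measured in cells treated 48 h with approved and investigational drugs at 37 °C. Controls are DMSO-only wells for full viability and media-only wells for none.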

[19] = Quantitative High-Throughput drug screen in 47 multiple myeloma cell lines against the NCATS MIPE library collection: ARP1_JJKsccF8 cell viability assay (AID 1918928; also: potency is read from the fitted curve at half-maximal effect; nearly all actives have a fitted effect of over 40% in size)
Procedure, shortened: as §4

[20] = Quantitative High-Throughput drug screen in 47 multiple myeloma cell lines against the NCATS MIPE library collection: JJN3_DSMZ cell viability assay (AID 1918966; also: nearly all actives have a fitted effect of over 50% in size; also: potency is read from the fitted curve at half-maximal effect)
Procedure, shortened: as §2

Measured: Potency

COc1ccc(Cc2nccc3cc(OC)c(OC)cc23)cc1OC
active: [2] 16.6 µM | [3] 20.9 µM | [4] 16.6 µM
inactive: [1]

COc1ccc(-c2cc(=O)c3c(O)cc(O)cc3o2)cc1O
active: [5] 4.69 µM | [6] 4.69 µM | [7] 5.26 µM | [8] 6.62 µM | [9] 7.43 µM | [10] 10.5 µM | [11] 7.43 µM | [2] 9.35 µM | [3] 8.33 µM | [12] 3.72 µM | [13] 5.9 µM | [14] 4.18 µM

C[N+](C)(C)CC(=O)O
inactive: [1] | [6] | [8] | [9] | [15] | [10] | [16] | [13]

Cn1cc(C=C2C(=O)Nc3cccnc32)c2ccccc21
inactive: [1] | [6] | [17] | [12] | [18] | [4]
active: [11] 16.6 µM

C[C@H](NC(=O)C(=O)Nc1ccccc1C(C)(C)C)C(=O)N[C@@H](CC(=O)O)C(=O)COc1c(F)c(F)cc(F)c1F
inactive: [5] | [6] | [11] | [16]
active: [7] 4.69 µM | [19] 14.8 µM | [8] 1.18 µM | [17] 2.64 µM | [9] 1.66 µM | [2] 4.18 µM | [3] 18.7 µM | [18] 3.32 µM | [13] 4.69 µM

O=c1ccn([C@@H]2O[C@H](CO)[C@H](O)[C@H]2O)c(=O)[nH]1
active: [4] 11.8 µM
inactive: [1] | [6] | [17] | [9] | [10] | [11] | [3] | [20] | [16] | [18]

O=C(Nc1ccccc1Br)N[C@@H]1CCN(c2ccc(C(F)(F)F)cn2)C1
active: [10] 14.8 µM | [11] 18.7 µM | [3] 16.6 µM | [12] 18.7 µM
inactive: [1] | [9] | [15] | [13]

CC1(C)O[C@H]2C[C@@H]3[C@H]4CCC5=CC(=O)C=C[C@]5(C)[C@@]4(F)[C@@H](O)C[C@]3(C)[C@]2(C(=O)CO)O1
active: [8] 0.0037 µM | [15] 0.0118 µM
inactive: [1] | [6] | [17] | [9] | [11] | [2] | [3] | [20] | [13]

CC(=O)N(C)C1(c2ccccc2)CCN(CCC[C@]2(c3ccc(Cl)c(Cl)c3)CCCN(C(=O)c3ccccc3)C2)CC1
active: [5] 10.5 µM | [6] 20.9 µM | [7] 10.5 µM | [8] 20.9 µM | [17] 16.6 µM | [9] 14.8 µM | [10] 16.6 µM | [11] 20.9 µM | [3] 10.5 µM | [20] 18.7 µM | [12] 16.6 µM | [18] 23.5 µM | [4] 20.9 µM | [13] 7.43 µM | [14] 4.69 µM

CCS(=O)(=O)N1CC(CC#N)(n2cc(-c3ncnc4[nH]ccc34)cn2)C1
active: [1] 16.6 µM | [7] 3.72 µM | [15] 0.105 µM | [10] 11.8 µM | [11] 16.6 µM | [3] 0.418 µM | [4] 18.7 µM
inactive: [8] | [9] | [16] | [14]

COc1ccc2c(Oc3ccc(NC(=O)c4c(C)n(CC(C)(C)O)n(-c5ccccc5)c4=O)nc3)ccnc2c1
active: [1] 20.9 µM
inactive: [17] | [11] | [2] | [18]

CC(C(=O)O)c1ccc(-c2ccccc2)c(F)c1 (stereo unspecified)
active: [6] 13.2 µM | [3] 18.7 µM | [12] 20.9 µM | [14] 4.69 µM
inactive: [1] | [17] | [9] | [2] | [13]

CC[C@]1(O)C[C@@H]2CN(CCc3c([nH]c4ccccc34)[C@@](C(=O)OC)(c3cc4c(cc3OC)N(C=O)[C@@H]3C45CCN4CC=C[C@](CC)([C@H]45)[C@@H](OC(C)=O)[C@]3(O)C(=O)OC)C2)C1 (stereo partly specified)
active: [1] 20.9 µM | [20] 20.9 µM | [4] 18.7 µM
inactive: [8] | [17] | [9] | [15] | [2] | [18] | [13]

C[C@]12CC[C@@H]3c4ccc(O)cc4C[C@@H](CCCCCCCCCS(=O)CCCC(F)(F)C(F)(F)F)[C@H]3[C@H]1CC[C@H]2O (stereo partly specified)
active: [4] 16.6 µM | [13] 7.43 µM
inactive: [1] | [7] | [8] | [17] | [9] | [10] | [11] | [2] | [3] | [16] | [18]

COc1ccc2c3c1OC1C[C@@H](O)C=C[C@@]31CCN(C)C2 (stereo partly specified)
active: [11] 14.8 µM | [20] 4.18 µM
inactive: [1] | [7] | [17] | [9] | [2] | [18] | [13]
